PubChem BioAssay (NCI)
About 83,000 compounds went through this panel and 20% of them were active in at least one assay; those are over-represented in the sample as a whole.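 Negative percent growth values reflect cell death: -40 means 40% of the cells present at the start died, and -100 means all died.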 A number with no mark means an inactive call. Activity calls are given as the source filed them. Rule for the calls: active = growth percent below 10; inactive = the rest.

How the values were obtained:
Assay in all cases: NCI-60 one-dose screen, 48 h (100 = growth as untreated, 0 = no growth, -100 = all killed)
Conditions in all cases: 10 µM unless noted
HCT-15 colon = test system: HCT-15 colon
HT29 colon = test system: HT29 colon
SNB-75 CNS = test system: SNB-75 CNS
SNB-19 CNS = test system: SNB-19 CNS
PC-3 prostate = test system: PC-3 prostate
SK-MEL-5 melanoma = test system: SK-MEL-5 melanoma
UACC-62 melanoma = test system: UACC-62 melanoma
LOX IMVI melanoma = test system: LOX IMVI melanoma
SK-MEL-28 melanoma = test system: SK-MEL-28 melanoma

Row | Structure (SMILES) | growth (HCT-15 colon) | growth (HT29 colon) | growth (SNB-75 CNS) | growth (SNB-19 CNS) | growth (PC-3 prostate) | growth (SK-MEL-5 melanoma) | growth (UACC-62 melanoma) | growth (LOX IMVI melanoma) | growth (SK-MEL-28 melanoma)
1 | O=C(/C=C/c1ccccc1)c1ccc(O)c(CN2CCN(c3cc4c(cc3F)c(=O)c(C(=O)O)cn4C3CC3)CC2)c1 | 16.9% | 5.56% (active) | -2.4% (active) | 29.8% | 18.3% | -42.1% (active) | 21.3% | 6.26% (active) | 46.5%
2 | COc1cc2nc(N3CCCC3)nc(NCCc3ccccc3)c2cc1OC | -55.1% (active) | 5.28% (active) | 93.5% | 87.6% | 67% | 90.3% | 94.7% | -74.8% (active) | 88.6%
3 | COc1cc(C=Nc2oc(-c3ccccc3)c(-c3ccccc3)c2C#N)cc(CN2CCCCC2)c1O | 95.4% | 102% | 66.6% | 98.6% | 93.2% | 98.4% | 88.4% | 87.7% | 110%
4 | CC(C)C1=C[C@@]23CC[C@@H]4[C@](C)(CCC[C@@]4(C)C(=O)N4CCCNCC4)[C@H]2C[C@@H]1[C@H]1C(=O)CCC(=O)[C@H]13 | 97.5% | 108% | 63.5% | 99.5% | 93% | 97.7% | 98.2% | 92.1% | 109%
5 | N#Cc1c(-c2ccc(Cl)cc2)nc(N=Nc2c(O)[nH]c3ccc(Cl)cc23)nc1N1CCOCC1 | 100% | 107% | 68.7% | 101% | 99.2% | 97.3% | 93.7% | 83.2% | 101%
6 | COC(=O)[C@]12CCC(C)(C)C[C@H]1[C@H]1C(=O)C[C@@H]3[C@@]4(C)c5c([nH]c6ccccc6c5=O)C(C)(C)[C@@H]4CC[C@@]3(C)[C@]1(C)CC2 | 46.5% | 45.4% | 65% | 75.3% | 36.6% | 12.4% | 54.5% | 58.3% | 68%
7 | Cn1c(=O)c2c(nc3n(-c4ccc(Cl)cc4Cl)c(Sc4nc(-c5ccccc5)c(C#N)c(=O)[nH]4)cn23)n(C)c1=O | 63.1% | 57.1% | -5.62% (active) | 24.7% | 75.7% | 90.4% | 63.2% | 33.5% | 87.8%
8 | C=C(C)[C@@H]1CC[C@]2(C(=O)OC)CC[C@]3(C)[C@H](CC[C@@H]4[C@@]5(C)C/C(=C/c6ccc(OC)cc6)C(=O)C(C)(C)[C@@H]5CC[C@]43C)[C@@H]12 | 59.6% | 32.1% | 75.7% | 108% | 84.9% | 95.8% | 99.7% | 79.6% | 102%
9 | COc1ccc(-c2cc(C(=O)N=Nc3c(O)[nH]c4ccc(Br)cc34)no2)cc1 | 100% | 100% | 66.1% | 92% | 95.8% | 97.4% | 101% | 96% | 113%
10 | COc1cc(/C=C/c2cc(O)c3cc(C(C)=O)c(=O)oc3c2)cc2c1O[C@]1(C)CC[C@@H](O)C(C)(C)[C@H]1C2 | 14.4% | 60.5% | -8.02% (active) | 48.1% | 27.4% | -96.8% (active) | -11.7% (active) | 18.8% | -0.116% (active)
11 | COc1cccc(-c2nc3sccn3c2-c2ccnc(NCCCNS(=O)(=O)c3cccc(Cl)c3)c2)c1 | 28.7% | 54.5% | 51.8% | 66.3% | 21.7% | -12.5% (active) | -7.03% (active) | 35.6% | 67.4%
12 | O=S(=O)(Nc1ccc(Cl)c(F)c1)c1ccc(-c2cnc(C3CC3)o2)cc1 | 21.1% | -6.67% (active) | -7.32% (active) | 44.9% | 29.9% | 17.4% | 24.8% | 40.3% | 58.5%
13 | O=C(N/N=C/c1c[nH]c2ccccc12)c1cc(-c2ccccc2)on1 | 71.2% | 102% | 67% | 89.8% | 88% | 91.3% | 62.8% | 56.3% | 106%
14 | COc1cccc(-c2nc3sccn3c2-c2ccnc(NCCNS(=O)(=O)c3ccc(F)cc3)c2)c1 | 17.2% | 24% | 22.9% | 50.5% | 16.3% | -53.1% (active) | -9.01% (active) | 25.1% | 45.2%
15 | O=C(N=Nc1c(O)[nH]c2ccccc12)c1cc(-c2ccccc2)on1 | 102% | 104% | 53.7% | 100% | 101% | 100% | 99.6% | 95.9% | 108%
16 | CSc1nc(-c2cccc(NC(=O)CCl)c2)c(C#N)c(=O)n1C | 11% | -33.7% (active) | 54% | 86.6% | 77.5% | 79.4% | 60.4% | -91.6% (active) | 87.3%
17 | O=C1NC(=S)NC(=O)C1CC(=O)n1c(-c2ccccc2)nc2ccccc21 | 94.3% | 106% | 66.5% | 94.8% | 97.7% | 98.5% | 94.9% | 88.7% | 112%
18 | O=C1c2cc3c(cc2-c2c1c1cc(F)c(F)cc1c(=O)n2CCCn1ccnc1)OCO3 | 4.66% (active) | 3.52% (active) | 24.4% | 15.7% | 9.43% (active) | -74.9% (active) | -61.4% (active) | -20.4% (active) | 34.8%
19 | C=CC(=O)Nc1cccc(-c2nc(SC)nc(Nc3cccc(OC)c3)c2C#N)c1 | 52.5% | 56.9% | 18% | 66.9% | 53.1% | 77% | 78.1% | 72.1% | 87%
20 | N#Cc1c(-c2ccc(Cl)cc2)nc(NN=Cc2ccco2)nc1N1CCOCC1 | 80.3% | 87% | 10.3% | 80% | 68.3% | 80.9% | 58.2% | 78.7% | 65.9%
21 | N=C(N)c1ccc(-c2ccc(-c3ccc4ccccc4c3)s2)s1 | -82.4% (active) | -60.5% (active) | 89.3% | -40.4% (active) | 71.9% | 84.4% | -6.73% (active) | -56.6% (active) | 92.8%
22 | N#CCCN=Nc1c(O)[nH]c2ccc([N+](=O)[O-])cc12 | 102% | 101% | 70.5% | 100% | 99.7% | 99.2% | 93.2% | 90.3% | 112%
23 | Cc1cc(NS(=O)(=O)c2ccc(-c3cnc(C4CC4)o3)cc2)ccc1Cl | 17% | -17.1% (active) | -0.004% (active) | 44.3% | 24.7% | 24.8% | 26.4% | 46.5% | 50.5%
24 | Cc1ccc(NS(=O)(=O)c2ccc(-c3cnc(C4CC4)o3)cc2)cc1C | 19.5% | -10.4% (active) | -7.43% (active) | 46.8% | 22.7% | -3.9% (active) | 24.1% | 39.4% | 66%
25 | COc1cccc(-c2nc3sccn3c2-c2ccnc(NCCCNS(=O)(=O)c3c(Cl)cccc3Cl)c2)c1 | 37.7% | 48.4% | 73% | 78.7% | 35.1% | 22.8% | 25.7% | 54.1% | 90.1%
26 | COc1ccc(-c2nc3ccc(-c4nc5ccc(N6CCN(c7ccc(F)cc7)CC6)cc5[nH]4)cc3[nH]2)cc1OC | 44.7% | 44.3% | 64.3% | 117% | 62.7% | 65.6% | 60.6% | 37.1% | 90.6%
